In PubChem BioAssay (EPA / NIEHS) one finds outcome and AC50 data, which are given here for seven compounds.

Read-out in assay [1]: Interleukin-8 (IL8), CXCL8 (gene 3576)
The assay is described as follows: BSK_3C_IL8: BioMAP Diversity Plus: 3C Assay for Interleukin-8 (IL8) Biomarker Activity (AID 2283020). Conditions: primary human endothelial cells (HUVEC); actives raise or lower the signal. A digest of the protocol:
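Using DMSO-treated wells as the baseline, bidirectional curve fitting was applied to ELISA-measured IL-8 from human umbilical vein endothelial cultures sampled 24 h after compound addition.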

Read-out in assay [2]: Monokine induced gamma interferon (MIG), CXCL9 (gene 4283)
The assay is described as follows: BSK_3C_MIG: BioMAP Diversity Plus: 3C Assay for Monokine induced gamma interferon (MIG) Biomarker Activity (AID 2283021). To be noted: primary human endothelial cells (HUVEC); actives raise or lower the signal. A digest of the protocol:
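ELISA-measured MIG in dosed HUVEC 3C cultures at 24 h, analysed by bidirectional fitting with DMSO defining baseline activity.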

Assay [3] is described as follows: BSK_3C_SRB: Viability Assessment in the BioMAP Diversity Plus: 3C Assay (AID 2283023).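 Note: fitted both ways against DMSO so a hit may be signal rise or drop.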 Conditions: primary human endothelial cells (HUVEC). A digest of the protocol: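 Human umbilical vein endothelial cells in the 3C system, treated 24 h. Total protein measured by 0.1% sulforhodamine B staining after 10% TCA fixation, read at 560 nm; bidirectional fit versus DMSO.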

Read-out in assay [4]: Matrix Metallopeptidase 1 (MMP1), MMP1 (gene 4312)
The assay is described as follows: BSK_BE3C_MMP1: BioMAP Diversity Plus: BE3C Assay for Matrix Metallopeptidase 1 (MMP1) Biomarker Activity (AID 2283024). To be noted: primary human bronchial epithelial cells; actives raise or lower the signal. A digest of the protocol: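 In this multiplexed primary-cell system, human bronchial epithelium received chemicals for 24 h before an ELISA for MMP1. Values reflect bidirectional fits normalised to the DMSO baseline.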

Assay [5] is described as follows: BSK_3C_Vis: BioMAP Diversity Plus: 3C Assay for Morphology Visualization (AID 2283025).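 For AC50: light microscopy image of cell morphology used as background control.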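 Note: fitted both ways so gain or loss versus DMSO counts.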 Conditions: primary human endothelial cells (HUVEC). A digest of the protocol:
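Light-microscopy morphology readout, 24 h exposure, human primary umbilical vein endothelium; analysed relative to DMSO with bidirectional fitting.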

Read-out in assay [6]: Pselectin, SELP (gene 6403)
The assay is described as follows: BSK_4H_Pselectin: BioMAP Diversity Plus: 4H Assay for Pselectin Biomarker Activity (AID 2283026). To be noted: primary human endothelial cells (HUVEC); actives raise or lower the signal. A digest of the protocol:
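Bidirectional fits against DMSO gave the endpoint. Cells: primary human umbilical vein endothelium, chemical-treated for 24 h before ELISA detection of P-selectin.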

The nature of assay [7]: BSK_4H_SRB: Viability Assessment in the BioMAP Diversity Plus: 4H Assay (AID 2283027).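 For AC50: curves fitted both ways versus DMSO so AC50 may be loss or gain.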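 Note: cells exposed to compound for 24 h before staining.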 To be noted: primary human endothelial cells (HUVEC). A digest of the protocol:
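Cytotoxicity readout: sulforhodamine B (0.1%) staining of total protein after 10% TCA fixation, measured at 560 nm in human umbilical vein endothelium at 24 h. DMSO set the baseline; fitting was bidirectional.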

The nature of assay [8]: BSK_BE3C_SRB: Viability Assessment in the BioMAP Diversity Plus: BE3C Assay (AID 2283028). To be noted: primary human bronchial epithelial cells. Summed up: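 Human bronchial epithelial primary cells in confluent culture, 24 h after chemical dosing; total protein by 0.1% SRB staining after 10% TCA fixation, read at 560 nm. Bidirectional fitting versus DMSO baseline.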
Read-out in assay [9]: Thrombomodulin, THBD (gene 7056)
The experiment in a line: BSK_3C_Thrombomodulin: BioMAP Diversity Plus: 3C Assay for Thrombomodulin Biomarker Activity (AID 2283029). To be noted: primary human endothelial cells (HUVEC); actives raise or lower the signal. A digest of the protocol: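 In a multiplexed primary-cell system, human umbilical vein endothelium received chemical and was assayed 24 h later for thrombomodulin by ELISA. Parallel cultures were SRB-stained (0.1% SRB after 10% TCA fixation, read at 560 nm) to flag cytotoxicity.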

Read-out in assay [10]: Urokinase-type plasminogen activator receptor (uPAR), PLAUR (gene 5329)
The experiment in a line: BSK_4H_uPAR: BioMAP Diversity Plus: 4H Assay for Urokinase-type plasminogen activator receptor (uPAR) Biomarker Activity (AID 2283030). Conditions: primary human endothelial cells (HUVEC); actives raise or lower the signal. A digest of the protocol:
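Human umbilical vein endothelial cells in the 4H system, 24 h after chemical dosing. Cell-surface uPAR measured by ELISA, fitted in both directions versus DMSO; cytotoxicity checked by SRB total protein in parallel cultures.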

Read-out in assay [11]: Vascular endothelial growth factor receptor 2 (Homo sapiens) (UniProt P35968)
The experiment in a line: BSK_4H_VEGFRII: BioMAP Diversity Plus: 4H Assay for Vascular endothelial growth factor receptor 2 (VEGFR2) Biomarker Activity (AID 2283031). Conditions: primary human endothelial cells (HUVEC); actives raise or lower the signal. A digest of the protocol: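 Primary human umbilical vein endothelial cells (4H system), 24 h exposure; cell-surface VEGFR2 measured by ELISA. Bidirectional fitting versus DMSO; cytotoxicity checked in parallel by SRB total-protein staining.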

Read-out in assay [12]: Human Leukocyte Antigen - DR isotype (HLADR), HLA-DRA (gene 3122)
The assay is described as follows: BSK_BE3C_HLADR: BioMAP Diversity Plus: BE3C Assay for Human Leukocyte Antigen - DR isotype (HLADR) Biomarker Activity (AID 2283032). Conditions: primary human bronchial epithelial cells; actives raise or lower the signal. A digest of the protocol:
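BioMAP BE3C format: human bronchial epithelium, 24 h compound treatment, ELISA detection of HLA-DR, with bidirectional analysis relative to DMSO.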

Read-out in assay [13]: Vascular cell adhesion molecule 1 (VCAM1), VCAM1 (gene 7412)
The assay is described as follows: BSK_4H_VCAM1: BioMAP Diversity Plus: 4H Assay for Vascular cell adhesion molecule 1 (VCAM1) Biomarker Activity (AID 2283033).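 For outcome: cell-surface VCAM-1 protein measured by ELISA.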 To be noted: primary human endothelial cells (HUVEC); actives raise or lower the signal. A digest of the protocol: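 In this human endothelial (HUVEC) system, biomarker ELISA was run 24 h after compound addition, and total protein in parallel wells was assessed by SRB at 560 nm; DMSO served as negative control.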

Read-out in assay [14]: Interferon-gamma inducible Protein 10 (IP10), CXCL10 (gene 3627)
The assay is described as follows: BSK_BE3C_IP10: BioMAP Diversity Plus: BE3C Assay for Interferon-gamma inducible Protein 10 (IP10) Biomarker Activity (AID 2283034). Conditions: primary human bronchial epithelial cells; actives raise or lower the signal. Summed up: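 BE3C cells (human bronchial epithelial, primary); 24 h exposure; ELISA for IP-10; DMSO-referenced bidirectional fit.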

Read-out in assay [15]: Monokine induced gamma interferon (MIG), CXCL9 (gene 4283)
The assay is described as follows: BSK_BE3C_MIG: BioMAP Diversity Plus: BE3C Assay for Monokine induced gamma interferon (MIG) Biomarker Activity (AID 2283035).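 Note: MIG protein measured by ELISA in BE3C cultures after 24 h of dosing.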 To be noted: primary human bronchial epithelial cells; actives raise or lower the signal. A digest of the protocol: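 hu bronchial epithelial 1° cells, 24 h cpd; MIG by ELISA; bidirectional fit, DMSO = baseline.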

Read-out in assay [16]: Transforming growth factor beta 1 (TGFb1), TGFB1 (gene 7040)
The experiment in a line: BSK_BE3C_TGFb1: BioMAP Diversity Plus: BE3C Assay for Transforming growth factor beta 1 (TGFb1) Biomarker Activity (AID 2283036;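 note: TGF-b1 protein level measured by ELISA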). Conditions: primary human bronchial epithelial cells; actives raise or lower the signal. A digest of the protocol:
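TGF-b1 measured via ELISA, 24 h after chemical dosing of human bronchial epithelial cells (BE3C). Overt cytotoxicity assessed in parallel by SRB (0.1%, TCA-fixed, 560 nm); analysis bidirectional relative to DMSO.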

Read-out in assay [17]: urokinase plasminogen activator (uPA), PLAU (gene 5328)
The experiment in a line: BSK_BE3C_uPA: BioMAP Diversity Plus: BE3C Assay for urokinase plasminogen activator (uPA) Biomarker Activity (AID 2283038).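 Note: uPA protein level quantified by ELISA in cell cultures; uPA read one day after compound addition.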 To be noted: primary human bronchial epithelial cells; actives raise or lower the signal. A digest of the protocol:
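Primary human bronchial epithelial cells, uPA measured by ELISA 24 h after dosing. Bidirectional change relative to DMSO; cytotoxicity checked in parallel cultures by sulforhodamine B total-protein staining.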

Read-out in assay [18]: Urokinase-type plasminogen activator receptor (uPAR), PLAUR (gene 5329)
The experiment in a line: BSK_BE3C_uPAR: BioMAP Diversity Plus: BE3C Assay for Urokinase-type plasminogen activator receptor (uPAR) Biomarker Activity (AID 2283039).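 For outcome: cells exposed to compound for one day before measurement.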 Conditions: primary human bronchial epithelial cells; actives raise or lower the signal. Summed up:
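Chemically treated human bronchial epithelial cells (lung primary) are assayed for uPAR by ELISA after 24 h, with data fitted in both directions using DMSO as negative control.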

Read-out in assay [19]: Plasminogen activator inhibitor-1 (PAI1), SERPINE1 (gene 5054)
The assay is described as follows: BSK_BE3C_PAI1: BioMAP Diversity Plus: BE3C Assay for Plasminogen activator inhibitor-1 (PAI1) Biomarker Activity (AID 2283037). To be noted: primary human bronchial epithelial cells; actives raise or lower the signal. A digest of the protocol: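 In this multiplexed primary-cell system, bronchial epithelial cells receive test chemical and are sampled at 24 h. PAI-1 is read by ELISA, with DMSO serving as negative control for bidirectional fitting.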

Each structure is given as a SMILES string. Calls of active or inactive are those of the source. Rule for the calls: active = hit-call score of the fitted dose curve at least 0.9, where 1 is the maximum; inactive = score below 0.9.

The term AC50 denotes the concentration giving half of the maximal activity seen. `CCOP(=S)(OCC)OC(Cl)C(Cl)(Cl)Cl` (configuration not stated): the result in assay [1], in assay [2], in [4], in assay [8], in assay [9] and in assay [10] was inactive. For the same compound, the result in [11], in assay [12], in [13], in assay [14], in assay [15] and in assay [16] was inactive. Also, the result in assay [17] and in assay [18] was inactive. Further, the AC50 is 14.9 µM (active) in assay [3], 39.8 µM (active) in assay [5], 29.4 µM (active) in assay [6] and 12.4 µM (active) in assay [7].

`CC(C)[C@H](C(=O)O[C@H](C#N)c1cccc(Oc2ccccc2)c1)c1ccc(Cl)cc1`: the result in assay [1], in assay [2], in assay [4], in [5], in [6] and in assay [7] was inactive. The result in assay [9], in [10], in assay [11], in assay [12], in assay [14] and in assay [15] was inactive. Also, the outcome in assay [16], in assay [19] and in assay [17] was inactive. Further, the AC50 in assay [3] was 5.72 µM (active); in assay [13], 2.95 µM (active); in assay [18] it was 5.23 µM (active).

For the compound `CC(C1CC1)C(O)(Cn1cncn1)c1ccc(Cl)cc1` (configuration not stated), the result in assay [1], in [2], in assay [3], in assay [4], in [5] and in [6] was inactive. For the same compound, the outcome in assay [7], in assay [8], in assay [9], in [10], in [11] and in assay [12] was inactive. Further, the outcome in assay [13], in assay [14], in assay [15], in [16], in assay [17] and in assay [18] was inactive.

Consider `CNc1cnn(-c2cccc(C(F)(F)F)c2)c(=O)c1Cl`, for which the result in assay [1], in assay [2], in assay [3], in assay [4], in assay [5] and in assay [6] was inactive. Moreover, the result in [7], in assay [8], in assay [9], in assay [10], in [11] and in [13] was inactive. For the same compound, the outcome in assay [14], in assay [15], in [16], in assay [17] and in assay [18] was inactive. Besides, the AC50 in assay [12] was 23.7 µM (active).

With `CCCCOC(=O)c1ccccc1C(=O)O`, the outcome in [1], in assay [2], in assay [3], in assay [4], in assay [6] and in assay [7] was inactive. Besides, the outcome in assay [8], in [9], in assay [10], in assay [11], in assay [12] and in assay [13] was inactive. In addition, the result in assay [14], in assay [15], in assay [16], in assay [17] and in assay [18] was inactive. For the same compound, the AC50 in assay [5] was 0.28 µM (active).

Turning to `CSc1nnc(C(C)(C)C)c(=O)n1N`, the outcome in assay [1], in assay [2], in [3], in assay [4], in assay [5] and in [6] was inactive. The result in assay [7], in assay [8], in assay [9], in [10], in [11] and in assay [12] was inactive. Further, the outcome in [13], in assay [15], in assay [16], in assay [17] and in [18] was inactive. The AC50 in [14] was 7.16 µM (active).

Regarding `CCOP(=S)(OCC)Oc1cc(C)nc(C(C)C)n1`, the outcome in assay [1], in assay [2], in assay [3], in [4], in assay [5] and in assay [6] was inactive. The outcome in assay [7], in assay [8], in assay [9], in assay [10], in [11] and in assay [12] was inactive. The result in assay [13], in [14], in assay [15], in assay [16], in [19] and in assay [17] was inactive. For the same compound, the result in [18] was inactive.
